The sample as a whole holds a higher share of hits than the screen did.
mcGAS MS inh – blocks mouse cGAS cGAMP production. Q8C6L5. recombinant mouse cGAS, cGAMP by RapidFire MS. inhibition, % at 12.5 µM. 0.18% of 130,000 active;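 active = inhibition of cGAS enzyme activity at or above 60%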;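 note: enzyme stimulated by 45 bp dsDNA with ATP and GTP substrates; cGAMP share of summed cGAMP plus half ATP and half GTP signals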
An asterisk follows results filed as active.

SMILES | mcGAS MS inh
Oc1cc(Cl)ccc1Oc1ccc(Cl)cc1Cl | -18
Cc1cc2ncc(C(=O)N3CC[C@@H]4CC[C@H](C3)N4C)c(=O)n2[nH]1 | 8
CCCn1cc(C(=O)NCC2CCCO2)c2ccccc21 (centres undefined) | -26
COc1ccc(C=NNP(=S)(c2ccccc2)c2ccccc2)cc1OC | -3
Cc1nn(-c2ccccc2)c(C)c1C1SCC(=O)Nc2ccsc21 (centres undefined) | -4
O=c1c(O)c(-c2ccc(O)c(O)c2)oc2c(O)c(O)cc(O)c12 | 93*
O=C(O)C1C2CCC3(COC(=O)C13)O2 (centres undefined) | -3
O=c1c2ccccc2nc(Cc2ccccc2)n1-c1cccc(O)c1 | -4
Cc1c(C)c(C)c2c(CC(C)N)c[nH]c2c1C (centres undefined) | 0
O=C1OCCC1N1CC=C(c2c[nH]c3ccccc23)CC1 (centres undefined) | -2
CC[C@@]1(O)C[C@H](O[C@H]2C[C@H](N(C)C)[C@H](O)[C@H](C)O2)c2c(cc3c(c2O)C(=O)c2c(O)ccc(O)c2C3=O)[C@H]1C(=O)OC | 97*
O=C(O)COc1ccc(Cl)cc1Cl | 96*
CC(C)c1c(C(=O)NC2CCCCCC2)cnn1Cc1ccccc1 | 2
N#Cc1ccc(S(=O)(=O)NC(=O)CC2CCCC2)cc1Cl | -33
Cc1ccc2ccccc2c1NC(=O)c1cnn(C(C)(C)C)c1 | 3

Compound activity as filed in PubChem BioAssay.
